The subject of assay [1] is Human papillomavirus type 1a protein E7 (residues 44-93). The experiment in a line: HPV1a E7 fragment binders on microarrays, primary screen, biochemical, small-molecule microarray, residues 44-93, 635 nm fluorescence (AID 1108).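 Further: E7 fragment applied at 1 µg/mL in TBST for 1 h at 4 C; score combines spot fluorescence with its signal to noise ratio.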 As to conditions: small-molecule microarray binding, fluorescence 635 nm; higher = more signal.
Assay [2] is described as follows: modulators of HCV replicon luciferase signal, primary screen, HCV replication inhibitor project, Huh7 cells, luciferase reporter (AID 1109).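 Further: huh7 hepatoma cells harbouring a luciferase neomycin HCV replicon reporter; luciferase luminescence as measure of HCV replicon replication; test concentration not given here.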 Particulars: 48 h, higher = more signal. On the technique in general: A replicon is a self-replicating genome or part of one, used to study replication in cells.
In assay [3] the target is Left-right determination factor 2 (Homo sapiens) (UniProt O00292). The experiment in a line: LEFTY2 binders on small-molecule microarrays, primary screen, biochemical, small-molecule microarray, 635 nm fluorescence scan (AID 1110). As to conditions: LEFTY2 binding, higher = more signal.
Assay [4] has as its target Calmodulin-1 (Homo sapiens) (UniProt P0DP23). Nature of the assay: CALM1 binders on microarrays, EGTA buffer, profiling panel, biochemical, small-molecule microarray, Cy5-labelled CALM1 (AID 1111).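 Further: labelled calmodulin applied in Tris saline Tween buffer holding calcium plus EGTA and DTT.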 Particulars: Cy5-CALM1 binding fluorescence, higher = more signal.
Assay [5] shares this target. Nature of the assay: calcium-bound CALM1 binders on microarrays, profiling panel, artefact control for SMM control-protein annotation, biochemical, small-molecule microarray, Cy5-labelled CALM1, plus calcium (AID 1112).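 Further: score merges spot fluorescence with signal to noise from triplicate slides.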 Particulars: Cy5-CALM1 binding fluorescence, higher = more signal.
Assay [6] is described as follows: small-molecule microarray binders of probe aWnt5a, primary screen, biochemical, biotinylated probe, 635/667 nm fluorescence (AID 1113).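 Further: score merges 667 nm fluorescence intensity with signal-to-noise per printed feature.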 As to conditions: higher = more signal.
A short description of assay [7]: small-molecule microarray binders of probe aShh, primary screen, biochemical, biotinylated probe, 635/667 nm fluorescence (AID 1114).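 Further: probe is biotin-labelled aShh protein from a stem cell growth factor screen; measures binding of labelled protein to compounds printed on the slide; score merges feature fluorescence at 667 nm with signal-to-noise.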 As to conditions: higher = more signal.
Assay [8] is described as follows: small-molecule microarray binders of probe aNog, primary screen, biochemical, biotinylated probe, 635/667 nm fluorescence (AID 1115).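 Further: probe is biotinylated aNog protein used at 0.15 µg/mL for 1 h at 4 C; z-score combines 667 nm fluorescence of each spot with its signal to noise.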 As to conditions: higher = more signal.
Assay [9] concerns the target Torsin-1A-interacting protein 1 (Homo sapiens) (UniProt Q5JTV8). Nature of the assay: LAP1 binders from COS7 cell lysate, primary screen, small-molecule microarray, 635/667 nm fluorescence (AID 1116). As to conditions: COS7-hLAP1 lysate binding, 635 nm fluorescence, higher = more signal.
In assay [10] the target is Alpha-bungarotoxin (Bungarus multicinctus) (UniProt P60615). The experiment in a line: alpha-bungarotoxin binders on microarray, profiling panel, artefact control for SMM control protein annotation, biochemical, small-molecule microarray, Alexa647 label, 635/667 nm fluorescence (AID 1117). As to conditions: alpha-BTX-A647 binding fluorescence, higher = more signal.
Sequence of Alpha-bungarotoxin (Bungarus multicinctus) (P60615 whole entry, looked up): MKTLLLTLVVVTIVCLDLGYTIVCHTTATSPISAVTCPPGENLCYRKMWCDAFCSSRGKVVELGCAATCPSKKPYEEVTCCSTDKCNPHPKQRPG

Sequence of Torsin-1A-interacting protein 1 (Homo sapiens) (Q5JTV8 whole entry, looked up): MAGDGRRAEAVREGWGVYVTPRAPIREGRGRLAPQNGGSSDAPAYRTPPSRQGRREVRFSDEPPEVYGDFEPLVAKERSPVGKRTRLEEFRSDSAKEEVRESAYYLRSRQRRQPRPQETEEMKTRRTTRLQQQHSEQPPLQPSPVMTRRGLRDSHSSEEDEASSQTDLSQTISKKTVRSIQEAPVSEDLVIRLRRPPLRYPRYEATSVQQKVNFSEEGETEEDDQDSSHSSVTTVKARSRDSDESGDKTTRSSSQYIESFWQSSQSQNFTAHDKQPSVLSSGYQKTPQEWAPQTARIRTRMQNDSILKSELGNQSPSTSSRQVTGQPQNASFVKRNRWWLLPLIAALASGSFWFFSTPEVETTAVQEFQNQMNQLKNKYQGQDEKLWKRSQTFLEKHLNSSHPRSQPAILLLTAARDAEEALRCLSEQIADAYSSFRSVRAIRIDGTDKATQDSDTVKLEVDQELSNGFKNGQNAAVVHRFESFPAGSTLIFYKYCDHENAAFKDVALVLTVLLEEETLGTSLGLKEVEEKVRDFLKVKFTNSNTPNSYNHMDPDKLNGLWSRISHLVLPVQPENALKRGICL
Sequence of Left-right determination factor 2 (Homo sapiens) (O00292 whole entry, looked up): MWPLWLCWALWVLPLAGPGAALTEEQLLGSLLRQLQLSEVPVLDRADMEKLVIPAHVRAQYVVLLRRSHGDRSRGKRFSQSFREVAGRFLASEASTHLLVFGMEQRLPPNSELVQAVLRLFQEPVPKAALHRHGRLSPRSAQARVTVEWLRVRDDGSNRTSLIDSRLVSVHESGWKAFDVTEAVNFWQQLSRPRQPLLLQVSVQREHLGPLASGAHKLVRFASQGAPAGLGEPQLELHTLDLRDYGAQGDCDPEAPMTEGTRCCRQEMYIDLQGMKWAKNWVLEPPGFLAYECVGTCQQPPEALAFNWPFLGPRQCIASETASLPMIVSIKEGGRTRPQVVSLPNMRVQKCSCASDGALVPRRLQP

As for `CN(C)CCCNC(=O)[C@@]1(c2ccc([N+](=O)[O-])cc2)CC(=O)N(CC23CC4CC(CC(C4)C2)C3)[C@@H]1c1ccc(CO)cc1`, the composite z-score was 1.23 in assay [1]; 0.364 in assay [3]; 1.43 in [4]; 0.398 in assay [5]; 0.249 in assay [6]; 0.806 in assay [7]. The composite z-score in assay [8] is 2.24; in [9], 2.35; in [10] it was 1.83. In assay [2], the z-score is -3.26.
Take `CN(C)CCCCNC(=O)[C@H]1C[C@H]2C(=O)N[C@@H](CCCCN(C)C)C(=O)N2[C@H]1c1cccc(OCCO)c1`: the composite z-score in assay [1] is 1.41; in [3] it was 1.17; in assay [4], 0.477; in assay [5], -0.167; in assay [6], -0.036; in [7], -0.203. In addition, the composite z-score in assay [8] is 0.0721; in assay [9] it was 0.752; in assay [10], 0.701. Further, in [2], the z-score turned out to be 0.057.
Turning to `NC(=O)NCC#Cc1ccc2c(c1)[C@]1(C(=O)N2)[C@H](c2ccc(O)cc2)N2[C@H](c3ccccc3)[C@H](c3ccccc3)OC(=O)[C@H]2[C@@H]1C(=O)Nc1nc2ccccc2s1`, the composite z-score in [1] worked out at 0.89; in assay [3], 0.413; in [4], 0.563; in assay [5], 0.229; in [6], 0.168; in [7], 0.246. Further, the figures for the composite z-score in assay [8], in assay [9] and in [10] were 0.563, 0.633 and 1.23, respectively. In addition, the z-score in assay [2] is -1.27.
Turning to `CC(C)CN1C(=O)[C@@]2(Cc3ccccc31)c1ccccc1C(=O)N(Cc1ccccc1C(F)(F)F)[C@H]2c1ccc(CO)cc1`, the composite z-score in assay [1] was -1.57; in [3], -0.584; in assay [4], -0.566; in assay [5], -0.815; in [6], -0.2; in [7], -0.138. Besides, the composite z-score is -0.303 in assay [8], -1.07 in assay [9] and 0.14 in [10]. In assay [2], this compound yielded a z-score of 0.186.
Turning to `C[N+](C)(C)CCCC[C@@H]1NC(=O)[C@@H]2C[C@H](C(=O)O)[C@H](c3ccc(O)cc3)N2C1=O`, the composite z-score in [1] was -3.49; in assay [3], -0.566; in assay [4], -0.0386; in assay [5] it was 0.305; in assay [6] it was -0.197; in assay [7] it was -0.141. In addition, the composite z-score in assay [8] is -0.359; in [9], 0.136; in [10], 0.0213. In assay [2], the z-score stood at 0.964.
As for `CO[C@H]1O[C@H](CO)[C@@H](OC(=O)c2ccc(Br)cc2)[C@@H]2OC(=O)[C@@H](Cc3ccc4ccccc4c3)C/C=C/C[C@H](Cc3ccc4ccccc4c3)C(=O)O[C@@H]12`, the composite z-score in [1] is 0.872; in assay [3], -0.255; in assay [4] it was 1.29; in assay [5], -0.145; in assay [6], -0.0894; in assay [7], -0.16. Also, the composite z-score in assay [8] was -0.241; in assay [9] it was 1.22; in [10] it was 0.528. Further, the z-score in [2] was -1.13.
For the compound `CCCCN1CC=CC23O[C@@H]4/C=C\CCC(C)OC(=O)C4[C@H]2C(=O)N(CCCCCCO)[C@@H]3C1=O` (stereo not given in full), the composite z-score is 0.111 in assay [1]; -0.567 in [3]; 0.119 in assay [4]; 0.282 in assay [5]; 0.0321 in [6]; -0.0709 in [7]. Besides, the composite z-score in assay [8] is -0.168; in assay [9], 1.47; in assay [10] it was -0.637. The z-score in assay [2] is -0.0691.
As to `O=C1NC(=O)C2C1C=CC(C(O)c1ccc3c(c1)OCO3)N2Nc1ccccn1` (stereo not given), the composite z-score in assay [1] is -0.945; in [3], 0.324; in assay [4], 0.151; in assay [5] it was -0.197; in assay [6], -0.0524; in assay [7], -0.0769. The composite z-score in assay [8] was 0.677; in assay [9] it was 0.493; in assay [10], 0.498. The z-score in assay [2] worked out at 0.0264.
For the compound `C=C[C@@H](C)[C@H](OC(=O)Nc1ccc(SC)cc1)c1ccc(OCCO)cc1`, the composite z-score is -0.868 in assay [1]; -1.03 in assay [3]; -0.163 in assay [4]; 0.649 in [5]; 0.0423 in assay [6]; -0.206 in assay [7]. For the same compound, the composite z-score in [8] is 1.41; in assay [9], -0.111; in assay [10], 0.0265. In addition, in assay [2], the z-score came to 2.09.
In the case of `C=CC[C@]12N=C(c3ccc(OCCCO)cc3)O[C@H]1c1ccccc1N(C)C2=O`, the composite z-score in [1] is 0.871; in assay [3] it was 0.0374; in assay [4], 0.287; in [5] it was -0.274; in assay [6] it was 0.0169; in assay [7], 0.287. Further, the composite z-score amounted to 1.99 in [8], 1.41 in assay [9] and 0.707 in assay [10]. The compound also registered a z-score in assay [2] of -1.57.
On to `COC(=O)[C@@]1(Cc2ccccc2)[C@H]2c3cc(C(=O)N4CCCC4)n(C[C@H](O)CO)c3C[C@H]2CN1C(=O)c1ccccc1`, for which the composite z-score is 0.391 in [1]; -0.43 in [3]; 2.06 in assay [4]; 0.142 in assay [5]; -0.124 in assay [6]; -0.316 in assay [7]. The results for the composite z-score in assay [8], in [9] and in [10] were -0.107, 2.96 and -0.187, respectively. This compound showed a z-score in assay [2] of -0.925.
As to `[N-]=[N+]=NCc1ccccc1C[C@@]1(C(N)=O)N=C(c2ccc(OCCCO)cc2)O[C@@H]1c1ccccc1CN=[N+]=[N-]`, the composite z-score in assay [1] is 1.43; in assay [3], 0.144; in assay [4] it was 1.37; in assay [5], 0.693; in [6] it was -0.0236; in assay [7], 0.19. Moreover, the composite z-score in [8] stood at 1.08; in assay [9], 0.623; in assay [10], 0.689. The same compound had a z-score in assay [2] of -1.55.
As for `COCCOC(=O)N1C(=O)[C@@]2(c3cc(C#CC4=CCCCC4)ccc31)[C@H](C(=O)N1CCN(c3ncccn3)CC1)[C@H]1C(=O)O[C@H](c3ccccc3)[C@H](c3ccccc3)N1[C@@H]2c1ccc(O)cc1`, the composite z-score is 0.683 in [1]; 0.557 in [3]; 0.951 in assay [4]; 0.727 in assay [5]; -0.0685 in [6]; 0.258 in assay [7]. For the same compound, the composite z-score in assay [8] stood at 0.0234; in assay [9] it was 1.28; in [10], 1.45. The same compound came in with a z-score in assay [2] of -1.46.
